Laboratory results from ChEMBL document CHEMBL3988442, “University of Dundee, Small-Polar-MMV Screening Library” (2021).
For some assays here: Potency and affinity values are given separately.

Columns and labels:
Parameters in all cases: scale not given: direction of the effect not stated beside the values
[1] = target: Protein translocase subunit SecA (Escherichia coli (strain K12)) (UniProt P10408); test: Assay to Identify E. coli SecA ATPase Inhibitors; format: functional; settings: 30 µM
[2] = target: T1, Ubiquitin-activating enzyme e1, putative (Leishmania donovani (strain BPK282A1)) (UniProt E9BSI1); test: Leishmania donovani Ubiquitin Activating Enzyme (LdE1); format: functional; settings: 30 µM
T1 sequence (whole entry): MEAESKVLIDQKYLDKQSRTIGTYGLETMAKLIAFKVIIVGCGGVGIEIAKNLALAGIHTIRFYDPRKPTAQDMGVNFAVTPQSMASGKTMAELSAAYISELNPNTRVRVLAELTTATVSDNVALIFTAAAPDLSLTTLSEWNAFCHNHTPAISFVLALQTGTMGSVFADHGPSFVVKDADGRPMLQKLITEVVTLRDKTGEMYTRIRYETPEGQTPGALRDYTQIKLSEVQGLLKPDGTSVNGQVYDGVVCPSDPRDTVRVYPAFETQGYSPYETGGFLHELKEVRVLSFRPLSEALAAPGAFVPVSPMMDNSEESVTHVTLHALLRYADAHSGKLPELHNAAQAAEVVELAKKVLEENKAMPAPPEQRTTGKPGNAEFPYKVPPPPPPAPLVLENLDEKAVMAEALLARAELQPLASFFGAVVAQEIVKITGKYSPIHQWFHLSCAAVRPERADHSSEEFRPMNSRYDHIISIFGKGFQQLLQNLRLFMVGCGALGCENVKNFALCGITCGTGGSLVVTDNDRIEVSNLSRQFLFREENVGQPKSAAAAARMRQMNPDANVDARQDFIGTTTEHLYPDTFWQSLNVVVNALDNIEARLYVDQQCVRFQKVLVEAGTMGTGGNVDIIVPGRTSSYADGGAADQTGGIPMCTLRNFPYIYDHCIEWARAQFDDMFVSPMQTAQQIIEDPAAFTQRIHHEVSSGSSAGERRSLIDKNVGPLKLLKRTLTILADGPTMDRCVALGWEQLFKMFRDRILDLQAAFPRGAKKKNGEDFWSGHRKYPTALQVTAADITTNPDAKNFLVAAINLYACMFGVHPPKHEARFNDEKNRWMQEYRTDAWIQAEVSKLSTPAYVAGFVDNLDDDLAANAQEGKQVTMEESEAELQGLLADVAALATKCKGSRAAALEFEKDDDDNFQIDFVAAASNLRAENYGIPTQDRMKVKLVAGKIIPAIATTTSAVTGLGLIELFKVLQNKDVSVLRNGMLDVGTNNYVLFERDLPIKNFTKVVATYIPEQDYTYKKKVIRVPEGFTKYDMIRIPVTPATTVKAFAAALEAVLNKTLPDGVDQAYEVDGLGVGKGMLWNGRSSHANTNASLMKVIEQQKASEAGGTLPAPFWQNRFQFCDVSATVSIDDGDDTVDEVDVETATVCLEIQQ

[3] = target: AMP-activated protein kinase, AMPK (Homo sapiens) (UniProt P54646+O43741+P54619+Q9UGJ0+Q9Y478+Q13131+Q9UGI9); test: AMP-dependent Kinase enzyme assay. An in vitro enzyme assay that detects ADP turnover that is directly proportional to AMPK activity. This uses naive AMPK that is activated during the assay with MK-8722; format: functional; settings: 30 µM
[4] = target: Sialic acid-binding Ig-like lectin 9 (Homo sapiens) (UniProt Q9Y336); test: Hs-Siglec9 ALPHAscreen SOP 20170721; settings: 10 µM
Chain of Sialic acid-binding Ig-like lectin 9 (Homo sapiens) (Q9Y336 whole entry): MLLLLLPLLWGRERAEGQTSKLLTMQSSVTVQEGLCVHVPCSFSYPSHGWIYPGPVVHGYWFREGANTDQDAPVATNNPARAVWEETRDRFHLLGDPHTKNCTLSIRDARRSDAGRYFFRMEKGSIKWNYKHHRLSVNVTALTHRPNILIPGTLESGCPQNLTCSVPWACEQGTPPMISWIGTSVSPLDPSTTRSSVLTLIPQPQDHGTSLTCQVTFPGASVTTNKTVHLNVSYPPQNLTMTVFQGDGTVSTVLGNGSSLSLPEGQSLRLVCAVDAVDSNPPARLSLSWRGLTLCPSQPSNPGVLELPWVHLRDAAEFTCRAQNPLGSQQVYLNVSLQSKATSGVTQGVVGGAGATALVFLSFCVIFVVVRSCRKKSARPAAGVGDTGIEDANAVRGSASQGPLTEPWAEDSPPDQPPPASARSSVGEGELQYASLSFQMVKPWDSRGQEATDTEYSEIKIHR

Trypanosoma cruzi = test: Trypanosoma cruzi phosphomannomutase and mannose-1-phosphate guanylyltransferase assay; format: functional; settings: 10 µM
[5] = target: T2, Arginase-2, mitochondrial (Homo sapiens) (UniProt P78540); test: in vitro enzyme assay to detect the production of urea directly proportional to the activity of Arginase II; format: functional; settings: 33.3 µM; note: in the data most compounds retested in dose-response had high values
T2 sequence (whole entry): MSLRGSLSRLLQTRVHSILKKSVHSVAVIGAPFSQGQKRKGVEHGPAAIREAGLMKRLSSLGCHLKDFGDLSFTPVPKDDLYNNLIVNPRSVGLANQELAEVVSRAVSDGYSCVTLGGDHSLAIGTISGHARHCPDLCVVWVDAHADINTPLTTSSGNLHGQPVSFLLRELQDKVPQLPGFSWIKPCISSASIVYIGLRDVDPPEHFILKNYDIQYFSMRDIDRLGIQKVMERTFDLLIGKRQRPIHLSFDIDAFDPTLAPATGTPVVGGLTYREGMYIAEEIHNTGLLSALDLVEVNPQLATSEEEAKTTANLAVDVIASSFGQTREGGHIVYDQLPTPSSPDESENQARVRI

[6] = target: T3, Proteasome subunit beta (Trypanosoma cruzi) (UniProt O96673); test: Trypanosoma cruzi proteasome chymotrypsin-like activity (TcProtChymo) assay.; note: in the data most compounds retested in dose-response had high values; format: functional; settings: 9.37 µM
T3 sequence (whole entry): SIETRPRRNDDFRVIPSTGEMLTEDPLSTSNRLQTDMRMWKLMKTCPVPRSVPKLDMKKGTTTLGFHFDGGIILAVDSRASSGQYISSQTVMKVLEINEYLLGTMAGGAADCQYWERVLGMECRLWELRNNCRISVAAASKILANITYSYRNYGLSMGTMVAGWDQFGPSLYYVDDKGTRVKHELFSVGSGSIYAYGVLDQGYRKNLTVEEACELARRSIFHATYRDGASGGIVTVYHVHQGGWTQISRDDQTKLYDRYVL

Homo sapiens = organism: Homo sapiens; test: To identify inhibition of the IFN signalling (Jak-Stat) pathway via expression of an eGFP reporter gene under the control of an IFN-stimulated response element (ISRE) containing MxA promoter.; format: functional; settings: 30 µM
[7] = target: T4, Tyrosyl-tRNA synthetase, putative (Trypanosoma cruzi (strain CL Brener)) (UniProt Q4DSP6); test: Trypanosoma cruzi tyrosyl tRNA synthetase (TcYRS) _High Tyrosine SOP; format: functional; settings: 30 µM; note: in the data most compounds retested in dose-response had high values
T4 sequence (whole entry): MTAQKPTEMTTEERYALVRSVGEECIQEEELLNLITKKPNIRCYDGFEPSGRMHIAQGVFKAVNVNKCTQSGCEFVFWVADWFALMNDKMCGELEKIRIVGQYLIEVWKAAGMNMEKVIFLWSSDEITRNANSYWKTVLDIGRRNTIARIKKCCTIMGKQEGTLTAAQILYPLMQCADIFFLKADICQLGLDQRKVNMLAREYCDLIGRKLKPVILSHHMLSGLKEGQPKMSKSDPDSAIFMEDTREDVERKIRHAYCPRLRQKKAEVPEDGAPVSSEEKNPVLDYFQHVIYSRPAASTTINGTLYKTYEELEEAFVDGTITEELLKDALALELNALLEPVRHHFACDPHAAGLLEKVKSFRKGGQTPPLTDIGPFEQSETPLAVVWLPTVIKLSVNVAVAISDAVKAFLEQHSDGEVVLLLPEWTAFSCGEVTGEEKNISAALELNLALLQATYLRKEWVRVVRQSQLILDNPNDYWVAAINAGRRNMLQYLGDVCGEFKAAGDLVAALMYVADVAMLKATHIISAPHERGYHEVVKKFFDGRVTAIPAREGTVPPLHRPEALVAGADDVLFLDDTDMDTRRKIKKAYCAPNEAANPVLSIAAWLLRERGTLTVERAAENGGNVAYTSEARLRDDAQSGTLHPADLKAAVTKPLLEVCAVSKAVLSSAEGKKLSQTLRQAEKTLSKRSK

[8] = target: T4, Tyrosyl-tRNA synthetase, putative (Trypanosoma cruzi (strain CL Brener)); test: Trypanosoma cruzi tyrosyl tRNA synthetase (TcYRS) SOP; format: functional; settings: 30 µM
[9] = target: Chromo domain-containing protein 1 (Saccharomyces cerevisiae (strain ATCC 204508 / S288c) (Baker's yeast)) (UniProt P32657); test: ScCHD-1 Enzyme Inhibition Assay; format: functional; settings: 30 µM; note: in the data most compounds retested in dose-response had high values
Chain of Chromo domain-containing protein 1 (Saccharomyces cerevisiae (strain ATCC 204508 / S288c) (Baker's yeast)) (P32657 whole entry, the tested form may be a part): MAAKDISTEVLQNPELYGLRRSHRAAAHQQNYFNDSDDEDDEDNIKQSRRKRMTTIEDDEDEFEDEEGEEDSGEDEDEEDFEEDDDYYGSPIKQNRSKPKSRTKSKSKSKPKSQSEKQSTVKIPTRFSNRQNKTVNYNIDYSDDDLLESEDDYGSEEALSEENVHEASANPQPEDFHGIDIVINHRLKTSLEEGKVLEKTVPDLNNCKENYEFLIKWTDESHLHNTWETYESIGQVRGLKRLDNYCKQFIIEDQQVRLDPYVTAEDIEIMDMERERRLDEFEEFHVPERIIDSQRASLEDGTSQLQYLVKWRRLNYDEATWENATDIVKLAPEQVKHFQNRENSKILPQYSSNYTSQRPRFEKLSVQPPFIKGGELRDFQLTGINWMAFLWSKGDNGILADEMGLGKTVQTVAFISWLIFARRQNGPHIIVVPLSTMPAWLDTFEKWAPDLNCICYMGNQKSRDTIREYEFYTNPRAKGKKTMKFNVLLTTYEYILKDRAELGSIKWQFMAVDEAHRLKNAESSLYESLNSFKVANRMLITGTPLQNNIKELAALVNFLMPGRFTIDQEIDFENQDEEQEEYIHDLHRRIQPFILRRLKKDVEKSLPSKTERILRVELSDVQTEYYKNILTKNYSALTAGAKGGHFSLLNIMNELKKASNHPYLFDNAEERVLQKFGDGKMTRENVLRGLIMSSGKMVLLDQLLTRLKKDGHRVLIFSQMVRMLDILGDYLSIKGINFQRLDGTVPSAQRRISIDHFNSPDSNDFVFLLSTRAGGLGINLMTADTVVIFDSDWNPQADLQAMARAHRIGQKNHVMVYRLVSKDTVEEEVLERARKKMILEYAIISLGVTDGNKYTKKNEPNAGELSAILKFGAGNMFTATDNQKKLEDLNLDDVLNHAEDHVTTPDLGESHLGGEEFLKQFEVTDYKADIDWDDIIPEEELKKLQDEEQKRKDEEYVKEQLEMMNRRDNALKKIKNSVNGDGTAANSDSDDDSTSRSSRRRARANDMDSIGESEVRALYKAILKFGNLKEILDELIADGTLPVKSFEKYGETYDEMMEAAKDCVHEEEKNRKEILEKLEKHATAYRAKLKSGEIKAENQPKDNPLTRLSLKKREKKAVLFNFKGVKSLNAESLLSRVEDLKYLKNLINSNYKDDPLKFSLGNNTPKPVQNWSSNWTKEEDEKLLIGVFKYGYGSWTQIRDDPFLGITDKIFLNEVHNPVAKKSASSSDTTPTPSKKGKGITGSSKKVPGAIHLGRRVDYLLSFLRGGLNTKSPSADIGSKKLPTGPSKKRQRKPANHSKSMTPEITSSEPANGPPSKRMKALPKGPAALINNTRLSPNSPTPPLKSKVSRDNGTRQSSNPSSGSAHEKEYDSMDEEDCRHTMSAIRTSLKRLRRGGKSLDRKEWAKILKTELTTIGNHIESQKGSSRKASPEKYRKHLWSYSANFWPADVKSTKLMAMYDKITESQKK

Chain of Protein translocase subunit SecA (Escherichia coli (strain K12)) (P10408 whole entry): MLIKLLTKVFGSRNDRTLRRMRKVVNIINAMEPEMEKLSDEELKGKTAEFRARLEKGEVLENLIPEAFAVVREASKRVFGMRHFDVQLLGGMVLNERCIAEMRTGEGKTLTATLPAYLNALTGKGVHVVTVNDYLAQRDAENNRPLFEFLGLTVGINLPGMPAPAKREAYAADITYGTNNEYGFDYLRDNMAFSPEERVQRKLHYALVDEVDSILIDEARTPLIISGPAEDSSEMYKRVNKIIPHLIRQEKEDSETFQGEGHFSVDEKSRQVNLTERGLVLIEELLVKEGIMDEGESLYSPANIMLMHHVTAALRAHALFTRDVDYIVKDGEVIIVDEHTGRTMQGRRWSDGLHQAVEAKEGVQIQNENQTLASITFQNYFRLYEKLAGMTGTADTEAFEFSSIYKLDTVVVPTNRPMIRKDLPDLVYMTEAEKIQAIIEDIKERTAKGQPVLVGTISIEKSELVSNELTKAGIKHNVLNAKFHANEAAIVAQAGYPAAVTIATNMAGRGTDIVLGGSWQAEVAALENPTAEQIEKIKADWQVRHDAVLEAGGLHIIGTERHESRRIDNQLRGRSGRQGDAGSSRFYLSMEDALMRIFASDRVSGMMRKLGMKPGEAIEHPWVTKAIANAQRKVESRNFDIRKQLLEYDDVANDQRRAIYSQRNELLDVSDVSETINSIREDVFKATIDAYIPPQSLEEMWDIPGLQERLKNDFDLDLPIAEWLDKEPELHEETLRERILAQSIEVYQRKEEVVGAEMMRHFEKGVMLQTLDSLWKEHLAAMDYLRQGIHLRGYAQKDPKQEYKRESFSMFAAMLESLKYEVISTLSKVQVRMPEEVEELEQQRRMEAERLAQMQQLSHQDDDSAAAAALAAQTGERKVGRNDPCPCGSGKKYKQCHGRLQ

Structure (SMILES) | Percent Effect [1] [%] | Percent Effect [2] [%] | Percent Effect [3] [%] | Percent Effect [4] [%] | Percent Effect (Trypanosoma cruzi) [%] | Percent Effect [5] [%] | Percent Effect [6] [%] | Percent Effect (Homo sapiens) [%] | Percent Effect [7] [%] | Percent Effect [8] [%] | Percent Effect [9] [%]
O=C(c1cccc(F)c1)N1CCN2C[C@H](OCc3cccnc3)C[C@H]2C1 | -4.82 | 10.7 | 5.61 | 1.34 | -3.15 | 6.29 | 10.7 | 8.83 | 3.19 | 14.1 | -3.02
CSc1ccc(NC(=O)Nc2ccc3c(c2)N(S(C)(=O)=O)CC3)cc1 | -1.27 | -23.4 | -4.52 | 3.62 | 3.06 | -93.5 | 27.9 | 30.8 | -6.35 | -14.1 | -6.55
CCC(=O)NCc1cc(Br)ccc1OC(F)F | -4.17 | 8 | -2.35 | 7.52 | 3.41 | 1.04 | 13.6 | -8.01 | 9.29 | 18.5 | -6.17
CC(C)c1nc(CN2CCN(C(C)c3nc(C4CC4)no3)CC2)no1 (configuration not stated) | -0.845 | -3.8 | 4.42 | 1.01 | -1.13 | 1.07 | 3.09 | -8.78 | 2.08 | 2.53 | 2.13
CC(NC(=O)N(C)Cc1ccc(Cl)s1)c1ccccn1 (configuration not stated) | -2.39 | 13.9 | 9.06 | -0.224 | 0.308 | 1.07 | 6.86 | 14.4 | 3.12 | 12.7 | -14.9
COCCN(Cc1nc2c(cnn2C)c(=O)[nH]1)Cc1ccco1 | -2.48 | 16.2 | -7.78 | -3.6 | -4.43 | 5.61 | 12.6 | 4.47 | 9.36 | 18.5 | -4.09
c1ccc(CN2CCCC2Cn2cncn2)nc1 (configuration not stated) | -2.52 | -2.53 | 3.76 | 6.27 | 3.87 | -0.76 | 5.32 | -14.3 | 9.36 | 3.8 | -4.39
CCN(CC)C(=O)CCc1c(C)nc2cc(O)nn2c1C | -1.3 | 0 | -288 | 0.0855 | -3.99 | -1.18 | 24.1 | 3.53 | 4.25 | 7.79 | -6.56
CN1[C@H](Cn2cncn2)C[C@@H]2CN(Cc3cccc(C#N)c3)CC[C@@H]21 | -1.53 | 13.5 | -0.719 | -6.04 | 0 | -2.5 | 15 | -2.04 | 9.9 | 13.4 | 2.31
O=C(NCCCn1cncn1)NCC(c1ccccc1)N1CCCC1 (configuration not stated) | -4.8 | 2.6 | -5.77 | -8.15 | 5.58 | -2.32 | 14.6 | 6.64 | 3.81 | 2.35 | -23.6
Cc1nc(C)c(C(=O)NCCNC(=O)Cc2cccc(F)c2)s1 | -3.25 | 16.2 | -2.81 | 1.34 | 0.464 | 0.924 | 17.8 | 17.9 | 9.9 | 18.3 | -4.49
CC(C)(C)c1nnc(CN2CCN(CC(O)c3ccccc3)CC2)o1 (configuration not stated) | -4.73 | 10.1 | -1.08 | 7.24 | 2.55 | 0 | -6.31 | 10.4 | 5.42 | 16.5 | -5.94
O=C(c1cccc2[nH]ncc12)N1CCCC1c1noc(C2CC2)n1 (configuration not stated) | 0.141 | 20.2 | 1.95 | -11.1 | -3.31 | 8.74 | 7.29 | 24.4 | 5.42 | 11.4 | -8.01
CN(C)c1ccc(CCCNC(=O)Nc2ccc(C#N)cc2)cc1 | 1.86 | 8.11 | 2.26 | 11.1 | 3.86 | 11.4 | 15.7 | 72 | 5.82 | 14.6 | -5.31
COc1ccc(CN2C[C@@H](OCc3ccccn3)[C@H]3COC[C@H]32)cc1 | -4.56 | -8.11 | -0.636 | -1.37 | -3.62 | 6.05 | 20.1 | 22.6 | -1.08 | 12.8 | 2.02
O=C1C[C@H]2[C@@H](CCN2C(=O)c2ccccc2)N1CCN1CCOCC1 | -2.13 | -2.74 | 0.783 | 2.27 | 0.794 | -2 | 2.48 | 0.931 | 2.08 | -1.24 | -3.6
Cn1c(Cn2ccnc2)nnc1C1CCN(C(=O)C2(C)CC2)CC1 | -1.61 | 11 | -0.77 | 4.51 | -2.98 | -4.39 | 21 | 17 | 5.21 | 18.5 | -5.12
O=S(=O)(c1ccccc1)N1CCN(CCn2ccnc2)CC1 | -6.59 | 2.74 | -6.09 | -6.85 | 0.979 | 3.64 | 7.28 | 6.13 | 6.45 | 7.5 | -3.52
CCC(C)(NCC(=O)Nc1ccccc1)c1nc(C)cs1 (configuration not stated) | -2.41 | 2.7 | -4.26 | 30.5 | 2.05 | 18.6 | -0.772 | -24.9 | 1.07 | 6.17 | 2.11
Cc1ccccc1CSc1nc(N)cc(N2CC[C@@H](O)C2)n1 | -5.3 | 16.2 | -11.2 | 22.8 | 7.33 | -3.23 | 11.4 | 28.7 | 20.4 | 30.9 | -7.45
COc1ccnc(N2CCN(C(=O)Cc3ccc(C#N)cc3)CC2)n1 | -3.03 | 13 | -3.06 | 0.369 | 3.82 | 1.9 | 12.7 | 7.36 | 7.62 | 23.5 | -7.06
CSC(C)(C)CNC(=O)NCCC1CCN(C)CC1 | -2.34 | 2.67 | -5.7 | -5.29 | 0.487 | -1.56 | 2.96 | 11.5 | 1.64 | 6.17 | 1.16
